The values below come from PubChem BioAssay.

The source made the active and inactive calls.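 How the source made its calls, unless noted: active means GFP response above 150% of the DMSO level; inconclusive means fewer than 70 events counted for a yeast strain; inactive means the rest.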

A word on the inhibition: it is the drop in the measured response relative to a control, in per cent.

The nature of assay [1]: reduced mouse 2C T cell binding to pMHC/ICAM-1 vesicles – MLPCN validation set, flow cytometry, LFA-1/ICAM-1 modulator project, pilot screen (AID 2523;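 active means response below a set limit, under 55% cells CD8-positive and vesicle-bound, and CD8 cells' 90th-percentile brightness under 279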;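 on vesicle binding response: mean PE anti-B7-1 fluorescence of CD8+ cells relative to row control; 100% = QL9-loaded vesicles with DMSO vehicle in the same plate row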). To be noted: 2C mouse CD8+ T cells, at 7 µM, stronger effect = lower value; double positive events: measured here: CD8+/vesicle+ event percentage. In general terms: Flow cytometry measures light scatter and fluorescence of single cells or particles in a stream.

Assay [2] concerns the target Integrin beta-1 (Homo sapiens) + Integrin alpha-4 (Homo sapiens) (UniProt P13612+P05556). In words: alpha4beta1 integrin LIBS antibody binding reduction – U937 cells, HUTS-21 mAb, flow cytometry, validation set, VLA-4 allosteric modulator project, pilot screen (AID 2674;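 active means inhibition above 50%, about 3 SD of the validation set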;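 further: antibody binding induced by the VLA-4 ligand LDV present at three times its Kd; 0% = LDV ligand with antibody and no compound and 100% = antibody without LDV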). The following applies: HUTS-21 LIBS mAb binding, at 6.7 µM, stronger effect = higher value, binding induced by LDV ligand.

Assay [3] can be described thus: calorie-restriction mimetic ROS inhibitors, yeast – validation compound set, pilot screen (AID 2706;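 active means superoxide response below 65% of plate, a cut near 3 SD across the whole screen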;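 further: yeast exposed to compound for one week at 30 degrees C before staining; 100% = mean of all compound wells on the same plate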). The following applies: S. cerevisiae aging, superoxide DHE fluorescence; at 10 µM, stronger effect = lower value.
Assay [4] addresses Beta-adrenergic receptor kinase 1 (Homo sapiens) (UniProt P25098). Description: GRK2 binders displacing RNA aptamer, biochemical, validation, human GRK2, bead flow cytometry (AID 488806;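 active means aptamer binding inhibition above 30%, about 3 SD of noise from non-fluorescent compounds; inactive means inhibition at or below 30%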). To be noted: bead-bound GRK2, FAM-aptamer displacement, at 10 µM, stronger effect = higher value.
The target in assay [5] is Beta-2 adrenergic receptor (Homo sapiens) (UniProt P07550). In words: agonist-induced loss of surface beta2AR – cell-based, FAP fluorogen, flow cytometry, validation set, pilot screen (AID 504459;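 active means percent response above 42, roughly 3 SD of non-fluorescent test compounds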;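 further: agonist-driven loss of surface beta2AR via internalization measured by FAP dye flow cytometry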). To be noted: Am2.2-beta2AR cells, at 10 µM, stronger effect = higher value.
Beta-2 adrenergic receptor (Homo sapiens), sequence (P07550 whole entry, looked up): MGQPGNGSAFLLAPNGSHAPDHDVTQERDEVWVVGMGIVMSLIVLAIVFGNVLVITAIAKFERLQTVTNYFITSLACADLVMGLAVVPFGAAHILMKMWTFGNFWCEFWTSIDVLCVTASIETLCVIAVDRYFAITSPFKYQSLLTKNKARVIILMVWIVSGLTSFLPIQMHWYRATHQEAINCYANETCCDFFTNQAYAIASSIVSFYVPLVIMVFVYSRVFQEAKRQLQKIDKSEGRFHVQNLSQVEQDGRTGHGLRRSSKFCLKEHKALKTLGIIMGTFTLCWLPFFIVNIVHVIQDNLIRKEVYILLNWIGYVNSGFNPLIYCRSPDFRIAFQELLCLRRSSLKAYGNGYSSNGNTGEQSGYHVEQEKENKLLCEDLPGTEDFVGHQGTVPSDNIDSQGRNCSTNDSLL
The target in assay [6] is AP-2 complex subunit beta (Homo sapiens) (UniProt P63010). In words: beta-arrestin/AP2 interaction blockers – biochemical, validation set, GST-AP2 beads, flow cytometry, pilot screen (AID 504541;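 active means inhibition above 54%, about 3 SD of non-fluorescent compounds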;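 further: AP2 carries R879A mutation and is captured from E. coli lysate; bead-bound FITC arrestin peptide fluorescence measuring arrestin peptide binding to AP2; 0% = DMSO wells and 100% = excess unlabeled arrestin peptide control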). The following applies: FITC arrestin peptide, at 10 µM, stronger effect = higher value, AP2 beta2 appendage fragment, R879A mutant.
AP-2 complex subunit beta (Homo sapiens), sequence (P63010 whole entry, looked up, the tested form may be a part, one chain of several): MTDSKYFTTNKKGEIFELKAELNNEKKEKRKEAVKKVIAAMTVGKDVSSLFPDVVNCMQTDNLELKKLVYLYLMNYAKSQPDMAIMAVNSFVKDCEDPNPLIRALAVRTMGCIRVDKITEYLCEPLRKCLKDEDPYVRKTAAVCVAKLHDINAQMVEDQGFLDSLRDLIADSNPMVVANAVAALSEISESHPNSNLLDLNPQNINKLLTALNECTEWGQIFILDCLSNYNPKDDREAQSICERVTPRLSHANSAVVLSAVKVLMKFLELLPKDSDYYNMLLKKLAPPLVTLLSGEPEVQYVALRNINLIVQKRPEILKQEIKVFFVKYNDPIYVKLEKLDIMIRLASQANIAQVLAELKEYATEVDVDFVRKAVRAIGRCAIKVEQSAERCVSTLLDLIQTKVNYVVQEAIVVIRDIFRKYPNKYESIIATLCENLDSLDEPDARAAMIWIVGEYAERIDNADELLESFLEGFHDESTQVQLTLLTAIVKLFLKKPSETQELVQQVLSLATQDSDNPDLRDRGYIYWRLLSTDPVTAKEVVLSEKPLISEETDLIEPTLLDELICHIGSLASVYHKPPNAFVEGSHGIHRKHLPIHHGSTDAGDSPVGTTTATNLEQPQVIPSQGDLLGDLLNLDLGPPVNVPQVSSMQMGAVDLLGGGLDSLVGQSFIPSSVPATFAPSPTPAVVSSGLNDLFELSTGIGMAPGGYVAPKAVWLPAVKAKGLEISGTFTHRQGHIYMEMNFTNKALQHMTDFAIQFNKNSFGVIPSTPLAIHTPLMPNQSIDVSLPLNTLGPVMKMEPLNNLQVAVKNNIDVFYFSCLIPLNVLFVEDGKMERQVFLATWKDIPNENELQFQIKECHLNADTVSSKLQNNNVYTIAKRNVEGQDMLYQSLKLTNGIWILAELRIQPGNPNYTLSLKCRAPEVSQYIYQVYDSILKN
Assay [7] is described as follows: cytosolic pH regulators acting via V-ATPase – S. cerevisiae, pHLuorin, HTS validation (AID 504600; in the data active means response above about 15%;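 further: plate controls were DMSO for no effect and reference compound for full effect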). To be noted: V-ATPase proton transport, at 10 µM, stronger effect = higher value.
Assay [8] concerns anti-desmoglein-3 scFv antibody binding to human DSG3. In words: blockers of pathogenic pemphigus antibody–desmoglein-3 binding – biochemical, validation compound set, bead-based, flow cytometry, pilot screen (AID 588368;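 active means binding below the plate cutoff, the plate median minus 3 SD, with a reading above zero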;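 further: signal is the median channel fluorescence of bead-bound GFP antibody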). To be noted: Protein G beads, DSG3-Fc, scFv-GFP binding, at 10 µM, stronger effect = lower value.
The nature of assay [9]: Nile Red efflux blockade in pump-expressing yeast – validation compound set, multiplex, phenotypic, pilot screen (AID 588506;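 active means efflux inhibition above 0.42, the validation set average plus 4 SD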;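 further: Nile Red retained in cells so higher fluorescence means more efflux inhibition; 0 = negative control wells and 1 = enniatin B 25 µM full block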). To be noted: S. cerevisiae pump-expressing triplex, Nile Red efflux flow cytometry; at 10 µM; stronger effect = higher value; the pumps come from Candida albicans.
For assay [10], the target named is ATP-binding cassette sub-family B member 6 (Homo sapiens) (UniProt Q9NP58). In words: blockers of ABCB6-driven porphyrin uptake – K562-ABCB6 cells, flow cytometry, validation set, pilot screen (AID 588550;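 active means inhibition above the screen-wide mean plus 3 SD, about 51%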;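 further: 0% = DMSO wells and 100% = benzethonium chloride 70 µM positive control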). The following applies: K562-ABCB6 porphyrin accumulation, 1 h, at 10 µM, stronger effect = higher value.
ATP-binding cassette sub-family B member 6 (Homo sapiens), sequence (Q9NP58 whole entry, looked up): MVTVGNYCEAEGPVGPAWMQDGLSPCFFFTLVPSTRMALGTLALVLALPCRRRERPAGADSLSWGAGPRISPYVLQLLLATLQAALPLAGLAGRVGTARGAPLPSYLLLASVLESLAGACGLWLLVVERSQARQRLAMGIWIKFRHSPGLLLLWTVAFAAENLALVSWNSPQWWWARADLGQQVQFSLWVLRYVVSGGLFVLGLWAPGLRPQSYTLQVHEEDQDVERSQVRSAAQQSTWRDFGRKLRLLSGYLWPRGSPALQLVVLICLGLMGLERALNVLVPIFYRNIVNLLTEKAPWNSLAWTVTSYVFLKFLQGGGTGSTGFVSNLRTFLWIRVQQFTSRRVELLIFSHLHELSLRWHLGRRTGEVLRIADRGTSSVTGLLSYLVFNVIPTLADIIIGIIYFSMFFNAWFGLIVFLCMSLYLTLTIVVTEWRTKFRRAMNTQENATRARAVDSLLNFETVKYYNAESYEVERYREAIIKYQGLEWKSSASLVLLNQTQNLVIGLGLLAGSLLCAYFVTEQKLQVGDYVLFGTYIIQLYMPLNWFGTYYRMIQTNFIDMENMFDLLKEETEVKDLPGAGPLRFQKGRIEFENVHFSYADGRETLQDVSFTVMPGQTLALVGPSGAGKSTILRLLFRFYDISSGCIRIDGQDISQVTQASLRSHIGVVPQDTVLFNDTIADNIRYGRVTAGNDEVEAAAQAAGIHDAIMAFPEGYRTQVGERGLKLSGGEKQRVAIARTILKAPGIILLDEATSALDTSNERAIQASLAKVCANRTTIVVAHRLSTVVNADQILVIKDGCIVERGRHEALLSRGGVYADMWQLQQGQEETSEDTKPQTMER
Assay [11] in a line: AML differentiation inducers, ER-HoxA9 marrow cells – cell-based, GFP/MAC1 double positive, flow cytometry, validation set, primary screen (AID 588685;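 active means differentiation response of at least 50%, scaled between solvent and reference control, from cells with both markers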;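 further: compound exposure lasts four days before antibody staining and flow analysis; 0% = DMSO wells and 100% = 5 µM fulvestrant positive control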). The following applies: stronger effect = higher value, normalized: vehicle 0, fulvestrant 100.
Assay [12] in a line: hit retest on RPL19A-GFP reporter strain – cell-based, S. cerevisiae, flow cytometry, cherry picks, mother/daughter gates, confirmation (AID 2270;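 active means GFP response below 50% of the DMSO control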). To be noted: 3 h, at 10 µM, stronger effect = lower value, 100 = same GFP as DMSO wells.
Assay [13] can be described thus: yeast TOR pathway reporter LAP4-GFP change – cell-based, cherry picks, flow cytometry, mother/daughter gates, confirmation (AID 2271;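 active means GFP response above 150% of the DMSO control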;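 further: ratio of sample to DMSO plate mean so 100% equals DMSO level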). To be noted: S. cerevisiae LAP4-GFP strain, 3 h, at 10 µM, stronger effect = higher value, 100 means same as DMSO control.
The nature of assay [14]: TOR pathway reporter MEP2-GFP, retest of hits – S. cerevisiae, flow cytometry GFP, cherry picks, confirmation (AID 2272;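 active means GFP response above 150% of the DMSO control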;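 further: ratio of well signal to plate DMSO mean so 100% equals DMSO level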). To be noted: S. cerevisiae MEP2-GFP strain, 3 h, at 10 µM, stronger effect = higher value.
The nature of assay [15]: yeast AGP1-GFP fluorescence change, single-dose – cell-based, flow cytometry, S. cerevisiae, cherry picks, confirmation (AID 2273).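 Further: median GFP channel fluorescence over the whole cell population gate.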 The following applies: S. cerevisiae AGP1-GFP strain, 3 h, at 10 µM.
The nature of assay [16]: TOR pathway CIT2 reporter hit retest – S. cerevisiae, GFP fusion, cherry picks, mother/daughter gates, confirmation (AID 2274). To be noted: S. cerevisiae CIT2-GFP strain, flow cytometry, 3 h, at 10 µM, stronger effect = higher value.
[17] abbreviates: measured here: daughter cell gate.
The mark [18] stands for this setting: measured here: mother cell gate.

Beta-adrenergic receptor kinase 1 (Homo sapiens), sequence (P25098 whole entry, looked up): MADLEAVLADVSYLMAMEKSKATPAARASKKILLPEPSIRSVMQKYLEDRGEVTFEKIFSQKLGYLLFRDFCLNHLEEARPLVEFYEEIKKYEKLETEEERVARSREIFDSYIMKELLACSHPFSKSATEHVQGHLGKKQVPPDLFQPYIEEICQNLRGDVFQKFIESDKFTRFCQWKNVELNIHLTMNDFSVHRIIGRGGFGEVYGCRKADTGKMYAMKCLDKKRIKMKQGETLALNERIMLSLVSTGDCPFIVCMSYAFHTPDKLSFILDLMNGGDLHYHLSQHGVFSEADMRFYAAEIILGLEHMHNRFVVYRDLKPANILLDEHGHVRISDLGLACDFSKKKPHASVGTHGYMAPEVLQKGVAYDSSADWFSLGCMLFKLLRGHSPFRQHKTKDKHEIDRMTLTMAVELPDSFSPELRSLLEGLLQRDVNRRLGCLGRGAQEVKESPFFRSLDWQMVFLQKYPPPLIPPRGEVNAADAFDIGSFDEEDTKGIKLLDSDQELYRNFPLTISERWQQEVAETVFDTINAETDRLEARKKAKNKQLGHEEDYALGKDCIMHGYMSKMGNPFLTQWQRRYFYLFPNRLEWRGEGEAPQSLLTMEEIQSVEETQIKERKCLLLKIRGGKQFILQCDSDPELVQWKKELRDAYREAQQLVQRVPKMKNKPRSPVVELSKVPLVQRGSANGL
Integrin beta-1 (Homo sapiens) + Integrin alpha-4 (Homo sapiens), sequence (P05556 whole entry, looked up): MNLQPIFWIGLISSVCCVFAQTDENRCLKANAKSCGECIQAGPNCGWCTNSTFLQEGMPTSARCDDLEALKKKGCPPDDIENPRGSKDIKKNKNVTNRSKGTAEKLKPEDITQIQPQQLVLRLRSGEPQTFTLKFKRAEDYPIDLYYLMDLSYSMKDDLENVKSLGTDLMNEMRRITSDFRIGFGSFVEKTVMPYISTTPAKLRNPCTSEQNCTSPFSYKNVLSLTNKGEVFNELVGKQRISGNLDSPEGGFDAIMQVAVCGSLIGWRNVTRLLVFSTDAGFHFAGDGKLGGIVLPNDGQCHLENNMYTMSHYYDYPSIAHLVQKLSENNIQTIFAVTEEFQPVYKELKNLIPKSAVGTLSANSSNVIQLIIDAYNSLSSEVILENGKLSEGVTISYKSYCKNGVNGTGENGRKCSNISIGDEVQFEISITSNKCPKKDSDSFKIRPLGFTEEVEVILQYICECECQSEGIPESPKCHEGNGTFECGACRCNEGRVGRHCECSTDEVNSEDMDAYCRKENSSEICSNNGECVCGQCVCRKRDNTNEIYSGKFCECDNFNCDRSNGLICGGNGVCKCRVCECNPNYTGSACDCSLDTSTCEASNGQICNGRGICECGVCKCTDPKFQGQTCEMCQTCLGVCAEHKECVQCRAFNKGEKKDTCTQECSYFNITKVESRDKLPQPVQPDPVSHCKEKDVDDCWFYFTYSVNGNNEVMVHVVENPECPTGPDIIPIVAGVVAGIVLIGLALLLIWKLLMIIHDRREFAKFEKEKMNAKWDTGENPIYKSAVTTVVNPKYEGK
Integrin beta-1 (Homo sapiens) + Integrin alpha-4 (Homo sapiens), sequence (P13612 whole entry, looked up): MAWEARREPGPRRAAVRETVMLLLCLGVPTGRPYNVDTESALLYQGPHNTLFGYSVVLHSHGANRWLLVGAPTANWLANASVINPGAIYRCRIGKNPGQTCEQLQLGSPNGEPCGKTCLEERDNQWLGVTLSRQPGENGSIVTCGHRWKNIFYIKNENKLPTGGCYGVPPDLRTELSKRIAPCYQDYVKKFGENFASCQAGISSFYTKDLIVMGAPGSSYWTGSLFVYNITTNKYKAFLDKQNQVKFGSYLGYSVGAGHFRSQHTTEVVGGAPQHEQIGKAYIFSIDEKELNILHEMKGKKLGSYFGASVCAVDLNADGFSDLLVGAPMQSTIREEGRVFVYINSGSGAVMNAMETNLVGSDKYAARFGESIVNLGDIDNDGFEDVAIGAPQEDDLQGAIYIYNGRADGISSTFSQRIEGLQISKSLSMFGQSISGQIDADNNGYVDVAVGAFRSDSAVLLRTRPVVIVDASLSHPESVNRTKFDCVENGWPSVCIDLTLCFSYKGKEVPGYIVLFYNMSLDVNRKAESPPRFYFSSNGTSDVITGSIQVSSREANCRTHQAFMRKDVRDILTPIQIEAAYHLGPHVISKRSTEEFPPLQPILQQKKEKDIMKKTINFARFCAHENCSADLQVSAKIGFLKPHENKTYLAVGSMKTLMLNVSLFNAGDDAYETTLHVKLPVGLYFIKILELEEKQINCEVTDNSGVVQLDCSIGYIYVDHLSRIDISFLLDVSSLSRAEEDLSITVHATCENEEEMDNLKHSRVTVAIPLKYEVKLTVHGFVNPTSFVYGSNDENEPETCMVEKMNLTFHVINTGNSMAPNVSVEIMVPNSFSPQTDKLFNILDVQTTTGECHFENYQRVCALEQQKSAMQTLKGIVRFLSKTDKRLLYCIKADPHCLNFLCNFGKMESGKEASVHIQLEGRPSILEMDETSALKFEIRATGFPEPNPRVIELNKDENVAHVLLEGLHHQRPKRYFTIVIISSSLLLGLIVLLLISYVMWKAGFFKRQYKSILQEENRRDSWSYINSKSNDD

In assay [1], `CCN(CC)CCN1C(=O)C(=O)/C(=C(/O)c2c(C)[nH]c(C(=O)OC)c2C)C1c1cccnc1` (configuration not stated) yielded a double positive events of 60.5%. Besides, the vesicle binding response in assay [1] is 235% (inactive). In addition, the inhibition in [2] is -19.5% (inactive); in [6] it was 0.35% (inactive); in [10], 9% (inactive). For the same compound, the superoxide response (% of plate) in [3] was 95.2% (inactive). For the same compound, the aptamer binding inhibition in assay [4] is 4% (inactive). The response in [5] was 13.3% (inactive); in assay [7], -2.49% (inactive). Further, the binding (% of control) in assay [8] is 103% (inactive). In addition, the efflux inhibition (fraction of control) in assay [9] is 0.05 (inactive). Also, the differentiation response in assay [11] was -12% (inactive).

Regarding `COc1ccccc1/C=C/C(=O)c1ccc(Cl)cc1`, the GFP response vs DMSO is 102% (inactive) in assay [12] and 97.8% (inactive) in [14]. Further, in assay [13], the GFP response relative to DMSO was 92.6% (inactive). The GFP response, % of DMSO in assay [15] is 98.9% (inactive); in assay [16], 103% (inactive).

Take `O=C(/C=C/c1ccccc1)/C=C/c1ccccc1`: the double positive events in [1] was found to be 69.3%. Also, in assay [1], the vesicle binding response was 434% (inactive). Moreover, the inhibition in assay [2] is 21.4% (inactive); in [6], -3.48% (inactive); in assay [10], 2% (inactive). Further, the superoxide response (% of plate) in [3] was 105% (inactive). Also, the aptamer binding inhibition in assay [4] is 2% (inactive). Moreover, the response in assay [5] is 48.5% (active); in [7] it was 0.62% (inactive). Also, the binding (% of control) in assay [8] is 96.6% (inactive). For the same compound, the efflux inhibition (fraction of control) in [9] was -0.17 (inactive). In addition, in assay [11], the differentiation response is -16.8% (inactive).

`COc1ccc(/C=C\C(=O)c2c(O)ccc3c(C)cc(=O)oc23)cc1OC` registered a double positive events in assay [1] of 60.8%. Further, the vesicle binding response in [1] was 182% (inactive). The inhibition in [2] was 14.2% (inactive); in assay [6] it was 60.6% (active); in [10] it was -4% (inactive). Besides, the superoxide response (% of plate) in [3] was 94.3% (inactive). Also, the aptamer binding inhibition in [4] is 1% (inactive). Also, the response in assay [5] is 16.8% (inactive); in assay [7], -0.16% (inactive). Further, the binding (% of control) in [8] was 106% (inactive). Further, the efflux inhibition (fraction of control) in assay [9] was 0.29 (inactive). Moreover, the differentiation response in [11] is -1.05% (inactive).

As for `CCN(CC)CCCN(C(=O)c1cccs1)c1nc(-c2ccc(OC)cc2)cs1`, the GFP response vs DMSO in assay [12] is 104% (inactive); in [14], 109% (inactive). Further, the GFP response relative to DMSO in assay [13] is 98.7% (inactive). Moreover, the GFP response, % of DMSO in assay [15] is 98% (inactive); in assay [16], 107% (inactive); in assay [16] (setting [17]), 101%; in assay [16] (setting [18]), 101%.

Regarding `Fc1ccc(C2Nc3cccc4cccc(c34)N2)cc1`, the GFP response vs DMSO in assay [12] is 98.2% (inactive); in assay [14] it was 97.8% (inactive). The GFP response relative to DMSO in assay [13] was 106% (inactive). The figures for the GFP response, % of DMSO in [15] and in [16] were 95.4% (inactive) and 97.8% (inactive), respectively.

In the case of `CC(C)(C)C(=O)NC(=S)NNC(=O)c1sc2ccccc2c1Cl`, the GFP response vs DMSO in [12] is 116% (inactive); in [14] it was 122% (inactive). In addition, in assay [13], the GFP response relative to DMSO was 242% (active). Besides, the GFP response, % of DMSO is 137% (inactive) in assay [15], 106% (inactive) in [16], 90.5% in assay [16] (setting [17]) and 91.5% in [16] (setting [18]).

`C=CCN1C(=O)c2oc3ccccc3c(=O)c2C1c1ccc(O)c(OC)c1` (configuration not stated) had a double positive events in assay [1] of 60.1%. In assay [1], the vesicle binding response was 150% (inactive). Also, the figures for the inhibition in [2], in [6] and in [10] were 10.5% (inactive), -0.24% (inactive) and 0% (inactive), respectively. The superoxide response (% of plate) in assay [3] was 102% (inactive). In assay [4], the aptamer binding inhibition was 2% (inactive). Also, the response in assay [5] was 105% (active); in [7], 2.05% (inactive). In [8], the binding (% of control) is 99.1% (inactive). For the same compound, the efflux inhibition (fraction of control) in [9] is 0.37 (inactive). Besides, the differentiation response in [11] is 40.8% (inactive).
